The text below walks through data of ChEMBL document CHEMBL4808148, “HDAC6 screening dataset using tau-based substrate in an enzymatic assay yields selective inhibitors and activators” (2021).

As usually defined, the inhibition is the change of the read-out against control, counted positive when it falls.

Screen size: about 5,600 compounds; about 390 (7%) showed an effect of 50% or more. This excerpt belongs to a sample that is enriched for strong results.

The target in the assay is T1, Protein deacetylase HDAC6 (Homo sapiens) (UniProt Q9UBN7).
T1 sequence (whole entry): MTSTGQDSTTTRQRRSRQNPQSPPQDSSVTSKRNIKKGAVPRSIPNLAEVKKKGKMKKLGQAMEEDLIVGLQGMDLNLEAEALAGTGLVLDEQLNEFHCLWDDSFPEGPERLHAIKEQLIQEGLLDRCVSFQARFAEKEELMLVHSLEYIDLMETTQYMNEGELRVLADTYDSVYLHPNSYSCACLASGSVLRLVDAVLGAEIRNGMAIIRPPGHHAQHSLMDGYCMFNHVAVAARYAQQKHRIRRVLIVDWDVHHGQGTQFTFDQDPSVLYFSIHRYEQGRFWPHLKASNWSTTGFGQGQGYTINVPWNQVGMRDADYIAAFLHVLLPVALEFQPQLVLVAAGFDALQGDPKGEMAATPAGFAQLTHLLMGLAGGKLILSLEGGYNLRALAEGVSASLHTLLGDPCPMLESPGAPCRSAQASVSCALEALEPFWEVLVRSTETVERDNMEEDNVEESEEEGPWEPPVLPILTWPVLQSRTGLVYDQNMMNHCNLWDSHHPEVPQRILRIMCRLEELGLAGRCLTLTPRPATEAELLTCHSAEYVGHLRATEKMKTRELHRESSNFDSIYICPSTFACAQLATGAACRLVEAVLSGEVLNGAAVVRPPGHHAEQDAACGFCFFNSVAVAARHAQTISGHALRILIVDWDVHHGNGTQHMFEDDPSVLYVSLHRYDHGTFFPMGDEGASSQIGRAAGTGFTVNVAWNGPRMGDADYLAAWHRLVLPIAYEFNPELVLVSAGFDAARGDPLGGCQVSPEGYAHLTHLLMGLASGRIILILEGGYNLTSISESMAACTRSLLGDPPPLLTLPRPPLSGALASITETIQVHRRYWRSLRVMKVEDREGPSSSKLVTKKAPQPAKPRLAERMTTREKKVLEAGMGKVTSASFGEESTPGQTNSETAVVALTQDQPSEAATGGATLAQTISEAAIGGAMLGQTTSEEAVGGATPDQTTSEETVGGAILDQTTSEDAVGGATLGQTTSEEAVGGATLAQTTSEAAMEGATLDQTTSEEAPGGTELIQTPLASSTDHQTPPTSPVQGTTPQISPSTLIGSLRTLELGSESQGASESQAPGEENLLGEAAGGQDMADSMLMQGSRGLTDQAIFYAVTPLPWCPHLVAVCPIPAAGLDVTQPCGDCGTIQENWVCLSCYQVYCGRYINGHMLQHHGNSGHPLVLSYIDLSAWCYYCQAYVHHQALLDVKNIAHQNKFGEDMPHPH
To be noted: at 10 µM.
Turning to `CNC(=O)c1ccccc1Sc1ccc2c(/C=C/c3ccccn3)n[nH]c2c1`, the inhibition came to 105%.

For the molecule `CC(C)=CCC/C(C)=C/CC/C(C)=C/CSc1ccccc1C(N)=O`, the inhibition worked out at -0.26%. With `Cc1ccc2c(c1)C(=O)C1(O)CCN(c3ccccc3)C1=N2` (racemic) the figure was 1.13%. Consider `O=C1NC(=O)c2cc(Nc3ccc(F)cc3)c(Nc3ccc(F)cc3)cc21`, for which the inhibition came out at 41.3%.

Take `c1coc(-c2nnc3sc(C4CCCCC4)nn23)c1`: the inhibition turned out to be -6.78%. With `C[C@@H]1C[C@H]2[C@@H]3CCC4=CC(=O)C=C[C@]4(C)[C@@]3(Cl)[C@@H](O)C[C@]2(C)[C@@]1(OC(=O)c1ccco1)C(=O)CCl` the figure was -2.71%; with `CC(=O)Oc1ccccc1C(=O)Nc1ccccc1`, 87.4%. The same measure for `COc1nccnc1NS(=O)(=O)c1ccc(N)cc1`: 34.6%. On to `N#Cc1cnc2cnc(NCc3cccnc3)cc2c1Nc1ccc(F)c(Cl)c1`, for which the inhibition was -0.05%. With `CCc1cc(C(C)=O)c(O)cc1OCCCCCC(C)(C)c1nn[nH]n1` the figure was 8.67%.

Turning to `N[C@@]1(C(=O)O)CS(=O)(=O)[C@H]2[C@H](C(=O)O)[C@H]21`, the inhibition was determined as 9.11%.

As for `COc1cc2nc(C3CC3)nc(N3CCN(c4ccccc4OC)CC3)c2cc1OC`, the inhibition turned out to be 89.3%. With `Cc1coc2c1C(=O)C(=O)c1c-2ccc2c1CCCC2(C)C` the figure was 42%; with `Cc1c(C)c2c(c(C)c1O)C[C@@](C)(CCC[C@H](C)CCC[C@H](C)CCCC(C)C)OC2`, 18.1%. Consider `CCOC(=O)C1=C(C)NC(c2ccccc2)=C(C(=O)OCc2ccc([N+](=O)[O-])cc2)C1C#Cc1ccccc1` (configuration not stated), for which the inhibition worked out at -2.41%. With `Nc1nc2c(cnn2CCc2ccccc2)c2nc(-c3ccco3)nn12` the figure was 61.6%; with `C/N=c1/nc(-c2ccccc2)n(-c2ccccc2)s1`, 83.4%; with `CNC(=N)NC(=O)Nc1c(C)cccc1C`, 27.8%. Consider `COc1cc(NC(=O)Nc2cccc(CNC(=O)O[C@H]3CCOC3)c2)ccc1-c1cnco1`, for which the inhibition was found to be 38.8%. `Nc1ccc(F)cc1NC(=O)c1ccc(CNC(=O)/C=C/c2cccnc2)cc1`: the inhibition was -6.65%.

`NCCC(Oc1ccc(C(F)(F)F)cc1)c1ccccc1` (configuration not stated): the inhibition was 1.38%. With `COc1ccc([C@@H]2CC(=O)c3c(O)cc(O)cc3O2)cc1O` the figure was 94.9%. With `Cn1cc(C2=C(c3cn(CCCSC(=N)N)c4ccccc34)C(=O)NC2=O)c2ccccc21` the figure was -2.47%; with `O=C1Cc2c([nH]c3ccc(Br)cc23)-c2ccccc2N1`, 89.3%; with `COc1ccc(Cc2nc(O)c3c(C)nc([C@@H](CCCc4ccccc4)[C@@H](C)O)n3n2)cc1OC`, -9.71%.

On to `COc1cc(C[C@H](C)[C@H](C)Cc2ccc3c(c2)OCO3)ccc1O`, for which the inhibition is 0.28%. The same measure for `CCc1cccc(CC)c1NC(=O)c1nn(C)c2c1CCc1cnc(Nc3ccc(C(=O)NC4CCN(C)CC4)cc3OC(F)(F)F)nc1-2`: -2.89%; for `CCC(C)(CN(C)C)OC(=O)c1ccccc1` (configuration not stated): 12.2%. With `O=C1c2ccccc2-c2n[nH]c3cccc1c23` the figure was 88.8%; with `NC(CC(F)C(=O)O)C(=O)O` (racemic), 38.9%.

Turning to `NC(C(=O)O)c1ccc(C(=O)O)c(O)c1` (racemic), the inhibition was determined as -7.25%. The same measure for `O=c1c2c(c1=O)N(CCP(=O)(O)O)CCCN2`: 12.1%; for `COc1cccc(/C=N/C=N/c2cccc(OC)c2)c1`: 99.8%. The same measure for `CC(C(=O)O)c1ccc(C(=O)c2cccs2)cc1` (configuration not stated): -7.49%. With `Cc1cc(=O)oc2c(C=O)c(O)ccc12` the figure was -7.63%.

Regarding `c1ccc(-c2n[nH]cc2-c2ccnc3ccccc23)nc1`, the inhibition was -5.98%. With `Nc1nccc(/C=C/c2ccccc2)n1` the figure was 99.6%. For the molecule `CCCC(=O)C1CCN(c2ncnc3c2CN(C(=O)c2ccc(-c4ccccc4)cc2)CC3)CC1`, the inhibition was 2.41%. The same measure for `CC[S+]([O-])c1nc(-c2cccc(OCc3ccccc3)c2)cc(C(F)(F)F)n1` (configuration not stated): 21.6%; for `C[C@@H]([C@H](C)O)[C@H](N)C(=O)O`: -7.36%; for `C[C@@H]1CCO[C@H]2Cn3cc(C(=O)NCc4ccc(F)cc4F)c(=O)c(O)c3C(=O)N12`: -3.66%.

Regarding `OCc1ccccc1O[C@@H]1O[C@H](CO)[C@@H](O)[C@H](O)[C@H]1O`, the inhibition is -9.23%.

As for `Cn1ccc2cc3c(cc21)CCN3C(=O)Nc1cccnc1`, the inhibition stood at 100%. In the case of `CN1CCN(c2ccc(/C=C(\C#N)c3ccccc3Br)cc2)CC1`, the inhibition stood at -8.48%. Consider `O=c1c2ccccc2oc2ccccc12`, for which the inhibition came out at 92.3%. With `CC(C)(C)C(O)/C=C/c1ccc2c(c1)OCO2` (configuration not stated) the figure was 15.9%; with `Cc1ccc(-c2csc3ncnc(SCCC(=O)O)c23)cc1`, 22.2%. With `C[C@H](NC(=O)CNC(=O)c1cccc(Cl)c1)c1ccccc1` the figure was 21.1%; with `NS(=O)(=O)c1nn2cc(-c3ccccc3)nc2s1`, 96.2%. The same measure for `CC#CCOC(=O)c1c(C)nc2sc3c(c2c1N)CCC(O)C3` (configuration not stated): 72.4%; for `CCOC(=O)c1ccc(C#Cc2ccc3c(c2)C(C)(C)CCS3)nc1`: 22.8%; for `CC1(C)CCC(C)(C)c2cc(NC(=O)c3ccc(C(=O)O)cc3)ccc21`: 17.1%.
